# In the library only some 7.8% were active in any assay of this set; here they are far more common.
# Vaccinia Venus: vaccinia inhibition (Venus reporter) | AID 720580 | Potency, µM (top dose mostly 36.5 µM), for inactives: at the highest dose activity change, negative = inhibition, hits mostly inhibitors | Vaccinia virus Venus reporter expression, fluorescence | hit rate 0.46% among 330,000; calls by dose curve; tested in A549 cells; note: potency is the fitted concentration of half-maximal effect; nearly all actives have a fitted effect of over 30% in size
# HCMV antiviral: human cytomegalovirus inhibition; HFF cells, HCMV-luciferase reporter, 72 h; stronger effect = lower value; activity change, negative = inhibition, % at 57.5 µM; hit rate 4.5% among 410,000; AID 1259415; in the data active = activity change below about -60%; inconclusive = no clear call, values can overlap the other calls; inactive = above about -39%
#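 Luciferase read-out from HCMV-luciferase-infected HFFs (MOI 1 PFU/cell) 72 h post infection at 37C; compounds added after 16 h cell attachment; activity normalized between buffer-only basal and Salinomycin (10uM) inhibitor controls.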
# HCV inh: inhibitors of hepatitis C virus infection; Huh7.5.1 HCVcc-Cre infection, luciferase reporter, 44 h; hit rate 3.4% among 340,000; Potency, µM (titrated, usually from 41.8 µM), without a hit: at the highest dose activity change, negative = inhibition, usual class: inhibitors; AID 651820; active = well fitted inhibition curve with a large enough effect; inconclusive = small, poorly fitted or top-dose-only effect, or another doubt; inactive = no such curve, though single readings can be large or run the other way; note: potency is the fitted concentration of half-maximal effect
#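 Reporter virus HCVcc-Cre (~0.5 moi) infects cells exposed to compound; seeding density 1,000 cells/well with 4 h settling beforehand. Luminescence, 15 sec read, taken 44 h post-infection following a 15 min RT substrate incubation.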
# Marburg entry inh: blocks Marburg virus binding to or entry into cells. Marburg virus pseudotyped entry inhibition, cell reporter. Potency, µM (highest dose often 37.8 µM), without a hit: at the highest dose activity change, negative = inhibition, actives largely listed as inhibitors. hit rate 1.8% among 300,000. AID 540276; calls by dose curve; tested in HEK293 cells; note: potency is the fitted concentration of half-maximal effect
# LASV entry inh: Lassa virus entry inhibition; Lassa virus pseudotype entry inhibition, cell reporter; Potency, µM (series often up to 37.9 µM), inactives show at the highest dose activity change, negative = inhibition, actives largely listed as inhibitors; hit rate 1.2% among 300,000; AID 540256; calls by dose curve; tested in HEK293 cells; note: potency is the fitted concentration of half-maximal effect; nearly all actives have a fitted effect of over 50% in size
# VACV mCherry inh: vaccinia inhibition (mCherry reporter) | hit rate 0.63% among 310,000 | Potency, µM (series often up to 36.5 µM), for the others: at the top dose activity change, negative = inhibition, hits mostly inhibitors | Vaccinia virus mCherry reporter infection, fluorescence; calls by dose curve; tested in A549 cells; note: potency is the fitted concentration of half-maximal effect; nearly all actives have a fitted effect of over 35% in size
# Numbers without * were called inactive; i = inactive; ? = inconclusive; · = not tested or not shown; [ ] = dose if it differs, or a comment. % is set by controls: 0 for no effect and ±100 for the full control effect.
SMILES,Vaccinia Venus,HCMV antiviral,HCV inh,Marburg entry inh,LASV entry inh,VACV mCherry inh
O=C(Nc1ccc(F)cc1)Nc1csc2ccccc12,?,-75*,2%,?,?,?
COC(=O)C1=C(C)NC(=O)CC1c1ccccc1 (centres undefined),-3%,0,3%,-2%,9%,·
Cc1ccc2nc(NC(=O)c3cccc(-c4cc5ccccc5oc4=O)c3)sc2c1,-3%,-89*,8.9µM*,?,?,i
O=C(CCCN1C(=O)/C(=C/c2ccccc2)SC1=S)Nc1ccccc1O,?,-100*,?,?,7%,?
O=C(/C=C/c1ccc(Br)cc1)c1ccc(NC2=NCCCS2)cc1,·,-100*,?,?,?,·
COc1ccc(/C=C/C(=O)O)cc1,-6%,22,0.79µM*,·,·,-8%
C/C(=N\NC1=NCCN1)c1ccc(N)c([N+](=O)[O-])c1,-2%,24,?,?,?,-10%
COc1ccc(CNC(=O)CN2C(=O)CC(c3ccc(C)c(C)c3)=Nc3ccccc32)cc1,41%,43,·,·,-1%[46.1 µM],1%
COc1cc2c(cc1OC)C(C)N(C(=O)c1cc(C)on1)CC2 (centres undefined),?,-66*,2%,-25%,?,?
O=C(Nn1c(O)c(C=C2N=c3ccccc3=N2)sc1=S)c1ccccc1Cl,·,-91*,-1%,-5%,?,·
CC(C)CCN(C(=O)Cc1ccc(Cl)c(Cl)c1)c1c(N)n(Cc2ccccc2)c(=O)[nH]c1=O,-14%,-31,10µM*,2%,?,-8%
COc1ccccc1NC(=O)c1cc(C)oc1C,-18%,?,-15%,6%[46.1 µM],-1%[46.1 µM],i
CCOc1ccc(CN(C)CC(O)COC(c2ccc(OC)cc2)c2ccc(OC)cc2)cc1 (centres undefined),-21%,-7,11µM*,?,?,-29%
Cc1ccc(-c2ccc(/C=C3\C(=O)ON=C3c3ccccc3)o2)c([N+](=O)[O-])c1,·,-94*,?,?,2%,·
CCOC(=O)c1ccc(NC(=O)CCc2nc(-c3ccccc3Cl)no2)cc1,·,-33,11µM*,?,?,·
CCC/C(=N\NC(=O)CCC(=O)NCc1ccccc1)c1ccccc1,-17%,0,-29%,?,4µM*,-23%
O=C(N/N=C/c1ccc2c(c1)OCO2)c1cccc2ccccc12,-20%,-14,-12%,3.2µM*,-17%[46.1 µM],?
CCOc1ccc2[nH]c(=O)c(CN(Cc3cccs3)C(CC)c3nnnn3C(C)(C)CC)cc2c1 (centres undefined),?,?,10µM*,?,?,?
CCN(CC(=O)Nc1c(F)cccc1F)C(=O)c1ccc(OC)c(S(=O)(=O)NC2CCCC2)c1,-12%,-72*,·,·,·,-10%
COc1ccccc1CNC(=O)COCc1cc(-c2ccc3c(c2)OCO3)on1,-12%,0,·,·,7%[46.1 µM],-13%
O=C(NC1CCCCC1)c1nnc2n1CCN(C(=O)c1ccc3occc3c1)C2,·,-13,·,·,·,·
COc1ccccc1CCNC(=O)Cc1c(C)c2cc3c(C(C)(C)C)coc3c(C)c2oc1=O,-9%,-21,·,6%[46.1 µM],22%[46.1 µM],-15%
COCCN1C(=NCCc2cccnc2)NC(c2ccccc2)C(C(=O)OC)=C1C (centres undefined),·,·,·,54%[14.2 µM],-21%[14.3 µM],·
Cc1nc(SCC(=O)N2CCN(c3ccccc3)CC2)c2oc3ccccc3c2n1,-16%,0,10µM*,-28%,?,·
COc1ccc(CC(=O)NCc2ccc3c(c2)CCN3C(=O)c2ccc(C)cc2)cc1OC,-17%,-17,·,·,-25%[46.1 µM],-22%
SMILES,Vaccinia Venus,HCMV antiviral,HCV inh,Marburg entry inh,LASV entry inh,VACV mCherry inh
CSc1ncc2c(n1)-c1ccccc1N(Cc1ccc(Cl)cc1)S2(=O)=O,-7%,-10,·,·,14%[46.1 µM],-8%
CN(C)S(=O)(=O)c1cccc(N=C2NN=C(c3ccccc3)CS2)c1,?,?,35µM*,?,?,?
OC(CCCN1CCC(O)(c2ccc(Cl)cc2)CC1)c1ccc(F)cc1 (centres undefined),-15%,10,?,?,?,-4%
CN(C)c1nnnn1-c1ccc(Cl)cc1Cl,4%,-26,23%,-8%[46.1 µM],-3%,i
Oc1ccc2ccccc2c1-c1sc(Nc2ccccc2)n[n+]1-c1ccc(F)cc1,93%,8,-8%,·,·,-8%
CCOc1ccc(NC(=O)CN(c2ccc(CC)cc2)S(=O)(=O)c2c(C)noc2C)cc1,-16%,-7,·,·,-10%[46.1 µM],-16%
Cc1[nH]c2ccccc2c1N=Nc1ccccc1F,-27%,-5,10µM*,?,3%[46.1 µM],?
Cn1c(=O)cc(SCC(=O)N2CCN(c3ccccc3F)CC2)c2cc(Cl)ccc21,0%,-6,·,1%[46.1 µM],-22%[46.1 µM],-6%
O=C(CC(c1ccccc1)c1ccccc1O)N1CCCCC1 (centres undefined),·,-82*,0%,·,·,·
COc1ccc(S(=O)(=O)N2CCc3ccccc32)cc1C(=O)NCc1ccco1,-18%,-38,-18%,-28%,?,-17%
O=C(O)COc1ccccc1C1Nc2ccccc2-c2nnc(SCc3ccc(Cl)cc3)nc2O1 (centres undefined),-5%,-7,·,8%[46.1 µM],15%[46.1 µM],-13%
Cn1nc(-c2ccc(OCC(=O)N3CCN(Cc4ccccc4)CC3)cc2)c2ccccc2c1=O,?,?,6.3µM*,8.2µM*,-15%,-14%
C=CCOc1c(CNc2cccc(C(=O)O)c2)cccc1OCC,-4%,-81*,17%,22%,15%,-15%
COc1cccc(CNC(=O)c2c(OC)cc(=O)n3c2CCN(C(=O)c2cc(C)ccc2C)CC3)c1,0%,·,·,·,·,-1%
CC(C)CCn1c(COc2ccccc2)n[nH]c1=S,7%,-62*,29%,1%[46.1 µM],6%[46.1 µM],i
CCC(=O)Nc1nnc(SCC(=O)Nc2ccc3c(c2)OCCO3)s1,-5%,48,-16%,-1%,13%,i
CCCOc1ccc(CNC(=O)c2cc3oc4ccccc4c3n2C)cc1,9%,-86*,·,?,·,-16%

# Screening results deposited in PubChem BioAssay by National Center for Advancing Translational Sciences (NCATS).
